SRC2 inh: inhibits human steroid receptor coactivator 2; inhibition, % at 9 µM; 370,000 tested, 0.17% active; HEK293 GAL4-SRC2 luciferase reporter, luminescence; Q15596; AID 651957;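 active means inhibition above the mean inhibition of all tested compounds plus 3 SD, set per campaign, cut at about 52% in these data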;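 further: 0% = DMSO treated cells and 100% = cells given Gossypol at 36 µM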
Gli-Sufu antag: Gli-Sufu pathway antagonism. 340,000 tested, 0.74% active. AID 588413. Sufu-KO-LIGHT fibroblasts, Gli luciferase reporter luminescence. inhibition, % at 5 µM;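 active means inhibition above about 55%, limit read from the data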;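 further: 0% = DMSO-treated cells and 100% = wells with medium but no cells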
NR2F2 inh: blocks human COUP-TFII nuclear receptor. P24468. HEK293T NGFI-A luciferase reporter, luminescence. 370,000 tested, 0.7% active. AID 686940. inhibition, % at 8.6 µM;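 active means inhibition above a per-plate cutoff, mean inhibition of test wells between control levels plus 3 SD, cut at about 38% in these data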;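 further: cells cotransfected with COUP-TFII expression vector driving the NGFI-A reporter; 0% = median of COUP-TF2 test wells and 100% = reporter-only cells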
LRH-1 inv ag: inverse agonists of human LRH-1 (NR5A2); AID 602396; HEK293T StAR-luciferase reporter, LRH-1 transfected, 24 h; 360,000 tested, 0.13% active; inhibition, % at 3.6 µM; O00482;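 active means inhibition above the mean inhibition of all tested compounds plus 3 SD, cut at about 73% in these data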;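 further: 0% = DMSO wells and 100% = reporter-only cells lacking LRH-1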
NCOA1 inh: inhibitors of human steroid receptor coactivator 1 (SRC1); Q15788; HEK293 GAL4-SRC1 luciferase reporter, luminescence; inhibition, % at 3.6 µM; 360,000 tested, 0.12% active; AID 588354;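 active means inhibition above the campaign mean plus 3 SD, with each screening campaign given its own cutoff, cut at about 60% in these data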;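 further: 0% = DMSO treated cells and 100% = gossypol at 36 µM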
NCOA3 inh: human NCOA3 inhibition; HEK293 GAL4-SRC3 luciferase reporter, luminescence; inhibition, % at 3.6 µM; 360,000 tested, 0.17% active; AID 588352;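 active means inhibition above a per-campaign cutoff, the mean of all compounds plus 3 SD, cut at about 60% in these data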;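 further: 0% = DMSO-treated cells and 100% = gossypol-treated cells at 36 µM; higher means less SRC3-driven luciferase light from the GAL4 reporter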
Gal4-VP16 ctr: VP16 inhibition counter-screen for COUP-TFII; shares compounds with NR2F2 inh; HEK293 Gal4-VP16 luciferase reporter, luminescence; inhibition, % at 8.5 µM; 2,500 tested, 25% active; AID 687007; in the data active means inhibition above about 13%
NR2F2 inh conf: COUP-TFII (NR2F2) inhibition, confirmation assay | HEK293 NGFI-A luciferase reporter, luminescence | 2,500 tested, 45% active | shares compounds with NR2F2 inh | inhibition, % at 8.5 µM;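 active means mean inhibition over three repeats above a set limit taken from the earlier primary screen, cut at about 38% in these data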;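 further: 100% = cells given the luciferase reporter alone without the COUP-TF2 vector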
An asterisk follows results filed as active; . = no result shown. Hits are enriched below; roughly 1.3% of the tested compounds scored in any of these assays.

SMILES	SRC2 inh	Gli-Sufu antag	NR2F2 inh	LRH-1 inv ag	NCOA1 inh	NCOA3 inh	Gal4-VP16 ctr	NR2F2 inh conf
Cc1nc(SCC(=O)N2CCCCCC2)c2c(=O)n(C)c(=O)n(CC(C)C)c2n1	18	16	42*	16	16	15	0	23
C=CCN1C(=O)[C@H](CC(=O)NCc2cccc(C(F)(F)F)c2)[C@@]2(C(=O)OCC)CCCC=C12	-13	.	-1	.	.	.	.	.
C[C@H](CO)N1C[C@H](C)[C@@H](CN(C)S(=O)(=O)c2ccc(F)cc2)Oc2c(NC(=O)Cc3ccccc3)cccc2C1=O	-33	-2	7	14	6	12	.	.
COc1ccc(-c2noc(CCCC(=O)NC3CCCC3)n2)cc1	53*	30	54*	45	20	15	11	21
Nc1cc(S(=O)(=O)c2ccc(N3CCCCC3)c(N)c2)ccc1N1CCCCC1	1	.	43*	1	0	2	5	22
CC(C)(C)NC(=O)CSc1nc2ccc(NC(=O)CSc3nnnn3Cc3ccccc3)cc2s1	11	40	67*	38	33	38	2	51*
CCOc1ccc(-c2cc(CCCC(=O)NCc3ccc(C)cc3)no2)cc1	65*	11	44*	33	13	7	32*	11
CN=c1scc(-c2cccs2)n1/N=C/c1ccccc1O	88*	81*	94*	98*	92*	93*	88*	108*
CCCCN(CCCNC(=O)c1ccc2c(c1)NC(=O)CN2C)c1ccccc1	13	.	45*	-15	5	-2	8	14
CC(=O)c1ccc(OCCCC(=O)Nc2ccc(Cl)c(S(=O)(=O)N3CCOCC3)c2)cc1	19	9	70*	35	20	-18	3	56*
COc1cc(C#Cc2c(-c3cncn3C)n(C)c3ccc(-c4cnc(OC)nc4)cc23)cc(OC)c1	21	1	45*	12	13	25	-8	-1
CCN(CCc1ccccc1)c1ccc2c(c1)C1CC2CCN1C(=O)OCc1ccccc1 (stereo not drawn)	-14	1	-6	-3	-4	-38	.	.
Cc1onc(-c2ccccc2Cl)c1C(=O)Nc1cccc2cccnc12	-3	-3	43*	39	-87	-93	4	33
c1ccc(CNc2ncnc3ccccc23)cc1	38	40	64*	25	38	42	8	53*
CCN(CC)c1ccc(S(=O)(=O)Nc2cc(Cl)ccc2Cl)cc1NC(=S)NC(=O)C1CCCC1	11	11	14	-4	5	7	.	.
COCCn1c(SCCCc2ccccc2)nc2c1c(=O)[nH]c(=O)n2C	-15	8	4	-9	-3	-8	.	.
O=C(c1ccccc1Cl)N1CCSCCS1(=O)=O	22	.	-9	.	.	.	.	.
CN1/C(=C\C(=O)Nc2ccc(Cl)cc2)C(C)(C)c2ccccc21	-13	-9	-4	-3	1	-7	.	.
COc1ccc([C@H]2C[C@@H](n3cc(-c4ccc(F)cc4)nn3)[C@H](O)CN2C(=O)c2cccs2)cc1	-5	.	2	12	-1	-12	.	.
Oc1ccc2ccccc2c1C=NN1CCN(Cc2ccc(Cl)cc2)CC1	-7	.	-3	.	.	.	.	.
Nc1ccn([C@@H]2O[C@H](C(=O)N[C@H](Cc3ccccc3)C(=O)N3CCN(CCO)CC3)[C@@H](O)[C@H]2O)c(=O)n1	11	.	15	.	.	.	.	.
CNC(=O)c1ccc(NC(=O)C2CCN(c3ncnc4sc(C)c(C)c34)CC2)cc1	20	-1	44*	19	41	36	-1	13
CCOC(=O)N1CCN(C(=O)c2ccc3c(c2)N(C)C(=O)/C(=C\c2ccc(OCC)c(OC)c2)S3)CC1	16	-8	51*	26	-16	-1	2	24
c1cncc(C(c2nnnn2C2CCCC2)N2CCCC2)c1 (stereo not drawn)	13	5	-13	-8	5	-2	.	.
CC(C)(O)C#Cc1ccc(C(=O)N2CCN(c3ccc([N+](=O)[O-])cc3)CC2)cc1	29	25	38*	18	22	-3	6	24
SMILES	SRC2 inh	Gli-Sufu antag	NR2F2 inh	LRH-1 inv ag	NCOA1 inh	NCOA3 inh	Gal4-VP16 ctr	NR2F2 inh conf
Cc1nn(C)c(C)c1CNC(=O)c1cnn2c1NC(c1ccccc1)CC2C(F)(F)F (stereo not drawn)	16	4	-13	0	-20	16	.	.
C=C1CCC2C(C)(C)CCC[C@]2(C)[C@H]1CC1=C(O)C(=O)C(CO)=CC1=O (stereo partly drawn)	62*	.	55*	.	.	.	46*	62*
Nc1cccc(-c2cc3ccccc3oc2=O)c1	46	4	57*	9	16	21	8	7
COc1ccc(CC(=O)Nc2ccc3c(c2)CCC3)cc1OC	-5	8	50*	23	25	27	-4	12
COc1ccccc1CNc1nc2cc(-c3ccc(OC)c(OC)c3)sc2c(=O)n1C	12	.	41*	1	7	-23	-13	8
O=C1CCCCC1Sc1nnc(-c2ccc3c(c2)OCO3)o1 (stereo not drawn)	57*	-2	64*	9	43	45	22*	59*
CCN(CC)S(=O)(=O)c1cc(NC(=O)c2ccc3c(c2)NC(=O)C(C)S3)ccc1C (stereo not drawn)	36	4	61*	18	-7	17	9	47*
Cc1ccc(-n2c(SCC(=O)Nc3ccc(OCc4ccccc4)cc3)nnc2-c2ccccc2)cc1	16	.	-12	.	.	.	.	.
C=CCNC(=S)N1C[C@H]2CON(C)[C@H]2C[C@H]1c1ccccc1Br	-23	.	-17	.	.	.	.	.
Nc1ccc(OC(=O)Nc2ccc(O)cc2)cc1	77*	16	44*	10	-4	15	36*	24
Cc1nn(-c2ccccc2Cl)c(Cl)c1/C=N/Nc1nc2ccccc2s1	81*	86*	86*	41	67*	79*	88*	102*
O=C(NNC(=O)c1cccc(S(=O)(=O)N2CCc3ccccc32)c1)c1ccccc1	-11	48	41*	16	-15	23	8	34
Cn1c(SCC(=O)NCCc2ccccc2)ncc(C(=O)Nc2ccccc2)c1=O	14	8	54*	28	2	8	4	1
COc1cccc(C2NC(=S)N(Cc3ccccc3)C(C)=C2C(C)=O)c1 (stereo not drawn)	-8	.	11	.	.	.	.	.
